From PubChem BioAssay (NCI) come the findings set out here.

Some test systems named below: DU-145 prostate; K-562 leukemia; MALME-3M melanoma; MDA-MB-231 breast; RXF 393 renal; SF-268 CNS; SF-539 CNS; UACC-257 melanoma; M14 melanoma; SF-295 CNS.
Holding throughout (assay): NCI-60 one-dose screen, 48 h (100 = growth as untreated, 0 = no growth, -100 = all killed)
Holding throughout (conditions): 10 µM unless noted

Each structure is given as a SMILES string. Compounds without any hit were thinned out: in the full panel of roughly 83,000, 20% have a hit.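 A percent growth of 40 corresponds to 60% growth inhibition; 0 means no net growth; -100 means all cells died. Active threshold: below 10.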 A number with no mark means an inactive call. Active and inactive are the calls of the source.

Turning to `Fc1ccc(CNCCNc2ncnc3c2cnn3-c2ccccc2)cc1`, the growth is 114% in the assay with DU-145 prostate; 83.3% in the assay on K-562 leukemia; 92.4% with MALME-3M melanoma; 79% in the assay with MDA-MB-231 breast; 74.6% with RXF 393 renal; 92.3% with SF-268 CNS. The growth was 100% with SF-539 CNS, 85.6% in the assay with UACC-257 melanoma and 103% with M14 melanoma.
Consider `COc1ccc(C2=Nn3c(nnc3-n3nc(C)cc3C)SC2)cc1`, for which the growth was -15.9% (active) with DU-145 prostate; 4.47% (active) with K-562 leukemia; 49.9% in the assay on MALME-3M melanoma; -7.82% (active) with MDA-MB-231 breast; 4.22% (active) in the assay with RXF 393 renal; 29.9% in the assay with SF-268 CNS. Besides, the growth is 1.51% (active) with SF-539 CNS, 64.7% in the assay with UACC-257 melanoma and 10% in the assay with M14 melanoma.
For the compound `Fc1ccc(Nc2nc(NCCNc3ccnc4cc(Cl)ccc34)nc(N3CCOCC3)n2)cc1`, the growth with DU-145 prostate is 75%; in the assay on K-562 leukemia, 1.44% (active); with MALME-3M melanoma it was -63.1% (active); in the assay on MDA-MB-231 breast, 20.1%; with RXF 393 renal, 21.3%; with SF-268 CNS, 66.6%. The growth with SF-539 CNS is 69.3%; in the assay with UACC-257 melanoma it was -88.8% (active); with M14 melanoma it was -42.7% (active).
On to `O=C(/C=C/c1c[nH]c2ccccc12)c1ccc(O)c(CN2CCN(c3ccc(F)cc3)CC2)c1`, for which the growth was 107% in the assay with DU-145 prostate; 103% in the assay on K-562 leukemia; 101% in the assay on MALME-3M melanoma; 98.7% in the assay on MDA-MB-231 breast; 108% in the assay with RXF 393 renal; 94% with SF-268 CNS. Also, the growth in the assay on SF-539 CNS was 98.3%; with UACC-257 melanoma, 115%; in the assay with M14 melanoma, 99.4%.
For the compound `Cn1c2ccc(Br)cc2c2c3c(c4c5ccccc5[nH]c4c21)C(=O)N(O)C3=O`, the growth in the assay with DU-145 prostate is -71.1% (active); with K-562 leukemia it was -8.92% (active); with MALME-3M melanoma, -85% (active); in the assay with MDA-MB-231 breast, -74.1% (active); in the assay with RXF 393 renal it was -99.5% (active); in the assay on SF-268 CNS, -45.7% (active). Also, the growth was -92.6% (active) in the assay on SF-539 CNS, -33.7% (active) in the assay on UACC-257 melanoma and -78.2% (active) with M14 melanoma.
With `O=C1/C(=C/c2ccc(Cl)cc2)CN(Cc2cn(CCNc3ccnc4cc(Cl)ccc34)nn2)C/C1=C\c1ccc(Cl)cc1`, the growth in the assay on DU-145 prostate was -97.3% (active); in the assay with K-562 leukemia, -34.5% (active); in the assay with MALME-3M melanoma, -69.5% (active); in the assay with MDA-MB-231 breast, -43.2% (active); in the assay on RXF 393 renal, -94.5% (active); with SF-268 CNS, -78% (active). Further, the growth is -97% (active) with SF-539 CNS, -92.1% (active) in the assay with UACC-257 melanoma and -70.5% (active) with M14 melanoma.
Turning to `COc1ccc(OC)c(C2OC(c3ccc4ccccc4c3O)=NN2C(C)=O)c1` (stereo not given), the growth in the assay on DU-145 prostate was 77.8%; with K-562 leukemia, 31.3%; in the assay with MALME-3M melanoma it was 43.8%; in the assay with MDA-MB-231 breast, 91.1%; with RXF 393 renal, 53.1%; with SF-268 CNS, 80.3%. For the same compound, the growth with SF-539 CNS is 65.5%; in the assay on UACC-257 melanoma, 57.6%; in the assay with M14 melanoma it was 54.6%.
With `O=C(/C=C/c1cc(-c2ccc3c(c2)OCO3)n[nH]1)c1ccc2c(c1)OCO2`, the growth in the assay with DU-145 prostate is 104%; in the assay with K-562 leukemia it was 82.6%; in the assay with MALME-3M melanoma, 106%; with MDA-MB-231 breast, 92.4%; in the assay on RXF 393 renal it was 94.4%; in the assay with SF-268 CNS, 93.3%. In addition, the values for the growth in the assay with SF-295 CNS, in the assay on UACC-257 melanoma and with M14 melanoma were 97%, 96.1% and 99.6%, respectively.
As to `COc1cc(-c2nn(-c3cccc(NC(=O)c4ccccc4)c3)cc2-c2ccncc2)ccc1Cl`, the growth was 11.6% in the assay on DU-145 prostate; 2.59% (active) in the assay on K-562 leukemia; 22.4% with MALME-3M melanoma; 5.8% (active) in the assay with MDA-MB-231 breast; -19.2% (active) with RXF 393 renal; 18.7% in the assay on SF-268 CNS. In addition, the figures for the growth with SF-539 CNS, in the assay on UACC-257 melanoma and with M14 melanoma were -15% (active), 8.64% (active) and -3.82% (active), respectively.
For the compound `O=c1cc(Cc2ccc([N+](=O)[O-])cc2)[nH]c(=O)[nH]1`, the growth in the assay on DU-145 prostate was 119%; in the assay with K-562 leukemia it was 111%; in the assay on MALME-3M melanoma, 99.9%; with MDA-MB-231 breast, 110%; in the assay on RXF 393 renal it was 109%; with SF-268 CNS, 106%. Besides, the growth is 122% in the assay with SF-295 CNS, 109% with UACC-257 melanoma and 104% with M14 melanoma.
Take `O=c1c2sc3ncccc3c2nnn1-c1ccccc1`: the growth in the assay with DU-145 prostate was 115%; with K-562 leukemia it was 93.3%; with MALME-3M melanoma, 105%; in the assay with MDA-MB-231 breast, 97.2%; with RXF 393 renal it was 101%; with SF-268 CNS, 102%. For the same compound, the results for the growth in the assay with SF-539 CNS, in the assay on UACC-257 melanoma and with M14 melanoma were 102%, 102% and 108%, respectively.
For `CCOC(=O)c1ccc2c(c1)c1c(C)c3cccnc3c(C)c1n2C`, the growth is 52.7% with DU-145 prostate; 39.5% in the assay on K-562 leukemia; 68.7% in the assay on MALME-3M melanoma; 50.7% in the assay with MDA-MB-231 breast; 75.6% in the assay with RXF 393 renal; 50.9% in the assay with SF-268 CNS. For the same compound, the growth with SF-539 CNS is 67%; in the assay on UACC-257 melanoma it was 115%; with M14 melanoma it was 53.2%.
Regarding `COc1ccc(NC(=O)CSc2nc(-c3ccc(OC)c(OC)c3)cc(-c3cc(OC)c(OC)c(OC)c3)n2)cc1`, the growth with DU-145 prostate is 112%; with K-562 leukemia it was 95.7%; with MALME-3M melanoma it was 128%; with MDA-MB-231 breast, 91.9%; in the assay with RXF 393 renal, 101%; in the assay with SF-268 CNS, 102%. The growth in the assay with SF-295 CNS was 126%; in the assay on UACC-257 melanoma, 111%; in the assay on M14 melanoma, 102%.
For the compound `O=C(Nc1cccc(-n2cc(-c3ccncc3)c(-c3ccc(Cl)c(O)c3)n2)c1)c1ccccc1`, the growth in the assay with DU-145 prostate was 56.9%; with K-562 leukemia it was 60.7%; in the assay with MALME-3M melanoma, 53.1%; with MDA-MB-231 breast, 63.2%; in the assay with RXF 393 renal, 0.59% (active); with SF-268 CNS, 68.3%. Moreover, the results for the growth in the assay with SF-539 CNS, with UACC-257 melanoma and in the assay with M14 melanoma were 74.7%, 44.2% and 54.9%, respectively.
Take `COc1cc(-c2nn(-c3cccc(NC(=O)c4ccc(N5CCOCC5)c(C(F)(F)F)c4)c3)cc2-c2ccncc2)ccc1Cl`: the growth was 10.9% with DU-145 prostate; 1.22% (active) with K-562 leukemia; 36.2% in the assay on MALME-3M melanoma; -25.2% (active) in the assay on MDA-MB-231 breast; -45.2% (active) with RXF 393 renal; 22.5% with SF-268 CNS. The growth in the assay with SF-539 CNS was -68.9% (active); in the assay with UACC-257 melanoma, 24.3%; with M14 melanoma, 1.42% (active).
